Vaccinia mCherry – qHTS for Stage-Specific Inhibitors of Vaccinia Orthopoxvirus: mCherry Reporter Primary qHTS; Vaccinia virus mCherry reporter infection, fluorescence; Potency, µM (series often up to 36.5 µM), for the others: top-dose activity change, negative = inhibition, most hits filed as inhibitors; 310,000 tested, 0.63% active; AID 720579, 2013; calls by dose curve; tested in A549 cells; note: potency is the fitted concentration of half-maximal effect; nearly all actives have a fitted effect of over 35% in size
FMDV inh – High Throughput Screening for Foot and Mouth Disease Virus Antivirals | AID 1159524, 2015 | Potency, µM (highest dose often 57.9 µM), for inactives: at the highest dose activity change, negative = inhibition, most hits filed as inhibitors | FMDV antiviral cell-based qHTS | 410,000 tested, 1.2% active; calls by dose curve; tested in HEK293T cells; note: read-out not given here; potency is the fitted concentration of half-maximal effect; nearly all actives have a fitted effect of over 45% in size
Lassa entry inh – qHTS for Inhibitors of binding or entry into cells for Lassa Virus; Lassa virus pseudotype entry inhibition, cell reporter; Potency, µM (doses to about 37.9 µM), without a hit: top-dose activity change, negative = inhibition, actives largely listed as inhibitors; 300,000 tested, 1.2% active; AID 540256, 2011; calls by dose curve; tested in HEK293 cells; note: potency is the fitted concentration of half-maximal effect; nearly all actives have a fitted effect of over 50% in size
Marburg entry inh – qHTS for inhibitors of binding or entry into cells for Marburg Virus. Marburg virus pseudotyped entry inhibition, cell reporter. Potency, µM (doses to about 37.8 µM), without a hit: top-dose activity change, negative = inhibition, usual class: inhibitors. 300,000 tested, 1.8% active. AID 540276, 2011; calls by dose curve; tested in HEK293 cells; note: potency is the fitted concentration of half-maximal effect
HCMV antiviral – qHTS Assay for inhibitors of the human cytomegalovirus (HCMV); AID 1259415, 2018; activity change, negative = inhibition, % at 57.5 µM; HFF cells, HCMV-luciferase reporter, 72 h; stronger effect = lower value; 410,000 tested, 4.5% active; in the data active = activity change below about -60%; inconclusive = no clear call, values can overlap the other calls; inactive = above about -39%
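Human foreskin fibroblasts infected with luciferase-reporter HCMV at MOI 1 PFU/cell, compounds at two doses. Luciferase measured 72 h post infection; normalized to buffer-only basal and Salinomycin (10uM) controls.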
Vaccinia Venus – qHTS for Stage-Specific Inhibitors of Vaccinia Orthopoxvirus: Venus Reporter Primary qHTS; Vaccinia virus Venus reporter expression, fluorescence; Potency, µM (top dose mostly 36.5 µM), without a hit: at the top dose activity change, negative = inhibition, actives largely listed as inhibitors; 330,000 tested, 0.46% active; calls by dose curve; tested in A549 cells; note: potency is the fitted concentration of half-maximal effect; nearly all actives have a fitted effect of over 30% in size
Active calls of the source: *; i = inactive; ? = inconclusive; . = not tested or not shown; [ ] = dose if it differs, or a comment. Rows were chosen to be rich in hits. Some 6.5% of all compounds tested hit in one or more screens of this group. % is set by controls: 0 for no effect and ±100 for the full control effect.

SMILES	Vaccinia mCherry	FMDV inh	Lassa entry inh	Marburg entry inh	HCMV antiviral	Vaccinia Venus
COc1cc(/C=C\c2ccc(OC)cc2OC)cc(OC)c1	.	17.1%	.	.	.	.
CN1CCc2cc(O)cc3c2C1Cc1ccc(O)c(O)c1-3 (stereo unspecified)	i	-18.7%	.	?	.	-15.5%
NC(=O)CC(NC(=O)Cc1cccc2ccccc12)c1ccc(NCCOc2ccccc2)c([N+](=O)[O-])c1 (stereo unspecified)	-27.7%	0.0%	.	.	-68.5*	?
CC(=O)/C(C#N)=C1\NC(=O)C(Cc2ccccc2C)S1 (stereo unspecified)	?	10.3%	?	?	-82.6*	79.5%
COc1ccc(OC)c(/C=C/c2ccc3ccccc3n2)c1	-23.3%	.	.	.	.	-16.8%
CCCCn1c(SCC(=O)N2CCC(C)CC2)nc2ccsc2c1=O	.	?	13.8%	8.2µM*	?	.
CCc1ccccc1NC(=O)C1CCN(c2nc3ccccc3[nH]2)CC1	-8.1%	-8.1%	-2.6%[46.1 µM]	.	?	-9.3%
CCN(CC)c1ccc(/C=C(\C#N)C(=O)c2ccc(Br)cc2)cc1	-15.9%	-17.9%	?	?	-64.6*	14.1%
CC(COc1ccc(/C=C/c2ccccc2)cc1)[N+](C)(C)C (stereo unspecified)	-24.0%	-6.3%	?	?	-96.5*	-18.0%
Cn1cc(C(=O)c2ccccc2)cc1-c1nc2ccccc2n1C	?	-26.4%	-14.8%	?	-21.0	-28.4%
CCCN(CCC)C(=O)CSc1nc2n[nH]c(C)c2c(=N)n1-c1ccc(OCC)cc1	.	-24.6%	11.2µM*	?	.	?
Nc1ccc2c3c(ccc([N+](=O)[O-])c13)CC2	-19.7%	-26.3%	.	.	-69.3*	-12.4%
CC(C)CCNC(=O)[C@@H](c1ccccc1)N1Cc2ccccc2C1=O	-2.2%	42.6%	1.1%[46.1 µM]	7.6%[46.1 µM]	-1.1	-0.1%
COc1cnc(-c2ccccn2)nc1N(C)C	?	-9.9%	?	?	-98.8*	-27.4%
COC(=O)c1ccc2c(c1)N(Cc1ccccc1)C(=O)c1ccccc1S2(=O)=O	-2.3%	-25.7%	9.1%[46.1 µM]	.	-15.7	-16.9%
CCCCN(C(=O)c1cccc2c(=O)c(C)c(-c3ccccc3)oc12)c1ccccc1	.	?	11.6µM*	?	-62.8*	.
Cc1c(C(=O)N(Cc2ccco2)Cc2ccccc2Cl)oc2ccc(F)cc12	-7.1%	-23.5%	-15.6%[46.1 µM]	?	-3.8	-3.9%
CCN1CCc2c(sc(NC(=O)c3cc4ccccc4cc3OC)c2C(N)=O)C1	14.1µM*	-7.9%	-1.8%[46.1 µM]	11.2µM*	-113.4*	?
Cc1oc(-c2cccc3ccccc23)nc1CN1CCN(c2ncnc3ccccc23)CC1	-36.0%	15.8µM*	?	?	?	-29.5%
c1ccc(-c2cc(-c3nnc4n3N=C(c3ccc5ccccc5c3)CS4)[nH]n2)cc1	?	?	-67.3%[14.3 µM]	?	-95.9*	?
CC(=O)Nc1ccc(-c2csc(Nc3ccc(Cl)cn3)n2)cc1	-29.6%	25.1µM*	-23.9%	?	-61.1*	?
O=C1/C(=C/c2cccc(Cl)c2)SC(=S)N1CCC(=O)N1CCCCC1CCO (stereo unspecified)	.	-16.6%	.	.	-82.5*	.
Cc1[nH]c2ccccc2c1C(=O)CSc1nc2ccccc2c(=O)n1-c1ccccc1F	.	.	.	.	-88.7*	.
COCc1ccc(CN2Cc3ccccc3OC(c3ccccc3F)C2)o1 (stereo unspecified)	i	1.8%	.	.	.	-28.3%
O=C(O)CSc1nc2ccc(NC(=O)COc3ccc(Cl)cc3)cc2s1	-10.4%[7.34 µM]	-3.2%	0.7%[46.1 µM]	3.8%[46.1 µM]	49.8	-5.7%[7.34 µM]
SMILES	Vaccinia mCherry	FMDV inh	Lassa entry inh	Marburg entry inh	HCMV antiviral	Vaccinia Venus
COc1ccccc1CNC(=O)Cn1c(=O)ccc2cc(S(=O)(=O)N3CCCC3)ccc21	6.4%	-17.5%	-0.6%[46.1 µM]	.	-2.3	6.2%
C#CCCCO/N=C1\C[C@@H](O)[C@@H](O)[C@@H]2[C@@H]3C(=O)N(c4ccc(F)cc4F)C(=O)[C@@H]3CC[C@H]12	.	.	.	-6.1%[14.2 µM]	.	.
Cc1c(C(=O)NCc2cccnc2)oc2ccc(S(=O)(=O)N3CCCCC3)cc12	.	?	-5.3%	-6.5%	-83.2*	.
COc1cc(CNC(C)C23CC4CC(CC(C4)C2)C3)ccc1OCC(=O)NC(C)(C)C (stereo unspecified)	?	-9.0%	?	6.31µM*	?	-23.3%
Cc1ccc(C(=O)N[C@@H](C)CN2C3=NC[C@H](Cc4ccccc4)N3C[C@H]2Cc2ccc(O)cc2)cc1Br	?	-24.5%	.	.	.	12.6µM*
N/C(=N\c1nc2c(c(=O)[nH]1)CCC2)Nc1cccc(Cl)c1	?	-14.0%	-26.7%	6.31µM*	-28.2	?
CCOc1ccc(C2CC(=O)c3c([nH]c(C(=O)OC4CCC(C)CC4)c3C)C2)cc1 (stereo unspecified)	-5.2%	-18.2%	-5.4%[46.1 µM]	2.1%[46.1 µM]	0.6	-6.1%
COc1cc(/C=C\C(=O)NCc2ccc3c(c2)cc(C)n3C)cc(OC)c1OC	i	?	?	5.17µM*	12.0	-3.0%
C=CCc1ccccc1OCC(O)CN1CCN(c2ccccc2F)CC1 (stereo unspecified)	.	?	2.2%	-35.7%	21.2	-46.7%
CC(C)C(=O)NC(=O)[C@@H]1CCCN1C(=O)C=Cc1ccccc1	.	.	.	1.4%[14.2 µM]	.	.
COc1ccc(C2=Nc3ccccc3N(C(=O)c3ccc4ncccc4c3)C2C(=O)NC2CCCC2)cc1 (stereo unspecified)	?	40.8%	.	.	-77.7*	-25.4%
CCSc1nnc(NC(=O)C(CC)(C(F)(F)F)C(F)(F)F)s1	.	?	12.6µM*	?	?	?
CCCC(c1nnnn1C(C)(C)CC)N(Cc1ccco1)Cc1cc2ccc(OC)cc2[nH]c1=O (stereo unspecified)	?	-13.0%	?	12.6µM*	-14.3	?
Cc1ccc(C(=O)c2cn(Cc3cc(C)ccc3C)c3nc(C)ccc3c2=O)cc1	-6.4%	-28.8%	?	7.08µM*	-5.1	-18.2%
O=C(/C=C/c1ccccc1Br)c1ccc2c(c1)OCO2	i	-7.8%	?	13.3%[46.1 µM]	0.6	-13.8%
CCn1nc(C)c2c(-c3ccccc3)cc(=O)n(C(C)C(=O)NCc3ccccc3OC)c21 (stereo unspecified)	-10.9%	?	?	.	-15.7	1.5%
C=CCN(c1ccccc1)S(=O)(=O)c1cccc(C(=O)Nc2nc3ccccc3[nH]2)c1	-6.1%	22.4µM*	-24.5%	?	-8.1	-23.5%

Screening data from PubChem BioAssay.
